Only some compounds are listed: those with a hit (about 6.5% of all), similar ones and a draw of the others.
Vaccinia Venus – vaccinia inhibition (Venus reporter). 330,000 compounds, 0.46% hits. Potency, µM (top dose mostly 36.5 µM), inactives show top-dose activity change, negative = inhibition, actives largely listed as inhibitors. Vaccinia virus Venus reporter expression, fluorescence; calls by dose curve; tested in A549 cells; note: potency is the fitted concentration of half-maximal effect; nearly all actives have a fitted effect of over 30% in size
HCMV inh – inhibitors of human cytomegalovirus; HFF cells, HCMV-luciferase reporter, 72 h; active compounds read low; activity change, negative = inhibition, % at 57.5 µM; 410,000 compounds, 4.5% hits; in the data active = activity change below about -60%; inconclusive = no clear call, values can overlap the other calls; inactive = above about -39%
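Compounds were evaluated in HFFs infected with an HCMV luciferase reporter virus (MOI 1 PFU/cell). Luciferase in lysates collected 72 h post infection served as the replication measure.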
Lassa entry inh – inhibitors of Lassa virus binding or cell entry; Lassa virus pseudotype entry inhibition, cell reporter; AID 540256; 300,000 compounds, 1.2% hits; Potency, µM (doses to about 37.9 µM), without a hit: at the highest dose activity change, negative = inhibition, most hits filed as inhibitors; calls by dose curve; tested in HEK293 cells; note: potency is the fitted concentration of half-maximal effect; nearly all actives have a fitted effect of over 50% in size
FMDV antiviral – antivirals against foot and mouth disease virus | FMDV antiviral cell-based qHTS | Potency, µM (highest dose often 57.9 µM), for inactives: at the highest dose activity change, negative = inhibition, usual class: inhibitors | 410,000 compounds, 1.2% hits | AID 1159524; calls by dose curve; tested in HEK293T cells; note: read-out not given here; potency is the fitted concentration of half-maximal effect; nearly all actives have a fitted effect of over 45% in size
MARV entry inh – Marburg virus entry inhibition | Potency, µM (highest dose often 37.8 µM), inactives show at the top dose activity change, negative = inhibition, actives largely listed as inhibitors | 300,000 compounds, 1.8% hits | Marburg virus pseudotyped entry inhibition, cell reporter; calls by dose curve; tested in HEK293 cells; note: potency is the fitted concentration of half-maximal effect
Vaccinia mCherry – vaccinia inhibition (mCherry reporter); Vaccinia virus mCherry reporter infection, fluorescence; Potency, µM (titrated, usually from 36.5 µM), for the others: at the highest dose activity change, negative = inhibition, usual class: inhibitors; 310,000 compounds, 0.63% hits; AID 720579; calls by dose curve; tested in A549 cells; note: potency is the fitted concentration of half-maximal effect; nearly all actives have a fitted effect of over 35% in size
* marks the source's active call; other numbers are inactive results; i = inactive; ? = inconclusive; nt = no result shown; ! = not active in a repeat; [ ] = remark or other dose. % is set by controls: 0 for no effect and ±100 for the full control effect.

SMILES	Vaccinia Venus	HCMV inh	Lassa entry inh	FMDV antiviral	MARV entry inh	Vaccinia mCherry
C=N[C@@H](C(=O)N[C@@H]1C(=O)N2[C@@H]1SC(C)(C)[C@@H]2C(=O)O)c1ccccc1	-8%	nt	nt	6%	nt	-9%
COc1cc([C@@H]2C(C#N)=C(N)Oc3cc(C)n(CCN4CCOCC4)c(=O)c32)cc(OC)c1OC	nt	nt	nt	nt	0%	nt
O=C(C1CCC1)N1CCN(S(=O)(=O)c2ccc(F)cc2)CC1	-7%	2	-1%	-17%	17%	-14%
O=C(c1ccco1)N1CCN(C(c2cccs2)c2nnnn2C2CCCC2)CC1 (stereo not given)	-14%	-101*	11%	18%	?	-15%
Cc1ccc(NC(=O)NNS(=O)(=O)c2ccc(Br)cc2)cc1	-9%	38	0%	-17%	?	nt
O=C1CCCC2=C1C(c1ccccc1)NC(=S)N2 (stereo not given)	-9%	-103*	-5%	-7%	-19%[46.1 µM]	-1%
COc1cc(C2C(=O)N(C3CCC(C)CC3)CC(=O)N2CCc2ccc(Cl)cc2)ccc1OC(C)C (stereo not given)	-6%	-10	-7%[46.1 µM]	-14%	nt	-1%
CCn1c(SCC(=O)Nc2ccc(C)cc2)nc(O)cc1=O	4%[7.34 µM]	-15	-8%	7%	-8%[46.1 µM]	-13%[7.34 µM]
CCOC(=O)c1ccc(NC(=O)C2CCCN(c3ncnc4onc(C)c34)C2)cc1 (stereo not given)	-29%	-75*	?	0%	nt	-24%
Fc1ccc(-n2cc(-c3ccccc3)[n+]3c2SCC3)cc1	nt	?	2%	-22%	-20%	nt
Cc1cccc(-c2nnn3c2nc(NCc2ccccc2)c2ccccc23)c1	?	28	7%[46.1 µM]	6%	?	-23%
COc1ccc(-c2cn[nH]c2-c2ccc(OCC(=O)NN)cc2O)cc1OC	-7%	55	?	10%	25%	-20%
CCOC(=O)/C(=N\O)C1=NC(C)(C)Cc2ccccc21	-15%	21	0%	-4%	?	-6%
CCOc1ccc(S(=O)(=O)/N=C(\N)c2ccccc2)cc1	-7%	-39	13µM*	-13%	0%[46.1 µM]	?
CCOC(=O)CNC(=O)C(Cc1ccccc1)NC(=O)OCc1ccccc1 (stereo not given)	nt	-3	nt	-22%	nt	nt
C[C@H](O)C#Cc1cnc2c(c1)C(=O)N([C@H](C)CO)C[C@@H](C)[C@@H](CN(C)Cc1ccc(-c3ccccc3)cc1)O2	?	-71*	nt	-17%	nt	?
CCOC(=O)c1cccn1C1C(=O)N(Cc2ccc(C(C)C)cc2)c2ccc(Cl)cc21 (stereo not given)	nt	-12	nt	nt	nt	nt
O=C(CNc1ccc(F)cc1)N/N=C/c1c(O)ccc2ccccc12	nt	-97*	nt	10%	nt	nt
O=C(NCc1ccccc1Cl)C(=O)NCC(c1cccs1)S(=O)(=O)c1cccs1 (stereo not given)	-13%	-62*	?	-19%	nt	-13%
CCOc1cc(CNc2ccc(O)cc2)cc(Br)c1OCc1ccccc1	?	-104*	-7%[46.1 µM]	?	?	?
Cc1ccc(C(=O)c2cn(Cc3ccccc3)c3nc(C)ccc3c2=O)cc1	-5%	-73*	23%[46.1 µM]	-15%	?	-3%
C/C(CC(=O)Nc1ccc(Cl)c(C(F)(F)F)c1)=N\NC(N)=S	?	-27	?	-17%	?	18µM*
COc1ccc(NC(=O)c2ccco2)cc1NC(=O)COc1ccc(C)cc1C	?	-66*	0%[46.1 µM]	?	-1%[46.1 µM]	-7%
CC(=O)N1CCN(C(=O)CCc2nc3ccccc3c(=O)[nH]2)CC1	nt	3	15%	-25%	21%	nt
CN(C)C(=O)c1ccc(-c2nccc(NCc3cccnc3)n2)cc1	12%	nt	nt	33%	nt	10%
SMILES	Vaccinia Venus	HCMV inh	Lassa entry inh	FMDV antiviral	MARV entry inh	Vaccinia mCherry
CC(=O)Nc1ccc2c(=O)n(-c3ccccc3)sc2c1	-1%	-75*	nt	14%	nt	i
COC(=O)c1cc(Nc2nc3ccccc3nc2NS(=O)(=O)c2ccc(C)cc2)ccc1Cl	?	-106*	10%[46.1 µM]	-4%	?	?
CC(=O)/C=C\C1[C@]2(C)CCCC(C)(C)C2CC[C@@]1(C)O (stereo not given in full)	0%	nt	nt	-5%	nt	i
COc1ccc(N2CCN(Cc3nc4c(c(=O)[nH]c(=O)n4C)n3Cc3ccccc3)CC2)cc1	-11%	-14	-20%[46.1 µM]	-3%	9%[46.1 µM]	-17%
O=c1c(-c2ccc(Cl)cc2)nc2cnc(N3CCNCC3)nc2n1-c1ccccc1	nt	nt	nt	-21%	nt	nt
O=C(O)C[C@@H]1CCCc2ccccc2[C@H]1O	nt	nt	nt	nt	38%	nt
CNC(=O)CN1C(=O)COc2ccc(S(=O)(=O)N3CCCCCC3)cc21	-9%	-39	-2%[46.1 µM]	-2%	?	-19%
O=C1CCCCC1Nc1ccc2ccccc2c1 (stereo not given)	-17%	-32	?	26%	3.5µM*	?
COc1cc(=O)n2c(c1C(=O)NCc1ccco1)CCN(Cc1cccc(Cl)c1)CC2	-4%	nt	nt	-15%	nt	-11%
O=C(O)c1c(C(=O)O)c2ccccc2[nH]c1=O	nt	nt	nt	-3%	nt	nt
COc1ccc(C(=O)O/N=C(\N)c2ccccc2)c(OC)c1	-16%	-78*	?	-36%	1.5µM*	2%
CCCCc1ccc(NC(=O)CSc2nc(=O)n(CCN(C)C)c3c2CCC3)cc1	14µM*	-38	?	2%	?	28µM*
Cn1cc(CN(C(=O)Nc2ccccc2)C2CCCCC2)c2ccccc21	-20%	-105*	?	27%	-3%[46.1 µM]	?
COc1ccc(NC(=O)CSc2nc3nc(C)cc(C)n3n2)cc1	-13%	-11	?	27%	-4%[46.1 µM]	8%
CC(C)(C)c1ccc(-c2nc(NCc3cccnc3)c3ccccc3n2)cc1	-17%	-72*	?	17%	?	-15%
CC(=O)c1c(C)[nH]c(C(=O)OCCOc2ccccc2)c1C	-5%	?	?	-81%	?	-11%
Cc1ccc(C)c(Nc2ncnc3c2cnn3-c2ccc(F)cc2)c1	1%	70	-14%[46.1 µM]	19%	nt	-12%
CCCC(=O)OCCNc1cc(Sc2nccn2C)c2nonc2c1[N+](=O)[O-]	-8%	53	?	35µM*	?	-23%
COc1ccc(CNC(=O)C2CCCN(C(=O)c3cnn(-c4ccc(F)cc4)c3-n3cccc3)C2)cc1 (stereo not given)	-2%	17	17%[46.1 µM]	?	nt	-7%
OC(c1cc(-c2ccc(Cl)cc2)nc2ccccc12)C1CCCCN1 (stereo not given)	14µM*	4	nt	?	nt	?
Cc1c(C(=O)Nc2ccccc2)cnn1-c1ccccc1	-11%	159	?	8%	?	-22%
COc1ccc(C2C=C(c3ccc(F)cc3)Nc3nc(-c4ccc(Cl)cc4)nn32)cc1 (stereo not given)	?	-101*	?	?	?	?
CCCCNC(=O)c1nc2ccccc2nc1-c1ccc(F)cc1	nt	-2	nt	nt	nt	nt

Compound activity from PubChem BioAssay.
